Compound activity as filed in PubChem.
aSyn 5UTR inh = MLPCN primary screen, SNCA 5' untranslated region; alpha-synuclein 5'UTR reporter, inhibitor activity; inhibition, % (tested at 7.5 µM); 300,000 tested, 0.82% active; AID 1813; in the data active means inhibition above about 60%;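 further: H4 neuroglioblastoma cells stably carrying SNCA 5'UTR luciferase fusion; 0% = DMSO wells and 100% = positive control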
IEC-6 cytotox = kills IEC-6 intestinal cells in KLF5 counter-screen | IEC-6 cytotoxicity, luminescence viability | inhibition, % at 5 µM | 290,000 tested, 0.78% active; in the data active means inhibition above about 22%;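 further: 0% = plate median of test compound wells and 100% = cytotoxic reference compound wells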
BaF3 parental = reduces parental Ba/F3 cell viability, JAK2V617F counter-screen. CellTiter-Glo ATP luminescence. inhibition, % at 5.6 µM. 220,000 tested, 1.1% active. AID 1486;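 active means inhibition above a per-campaign cutoff, the mean inhibition of all tested compounds plus 3 SD, cut at about 27% in these data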;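 further: 0% = DMSO wells and 100% = JAK Inhibitor I control wells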
KLF5 inhibitor = suppresses KLF5 promoter-driven expression. 290,000 tested, 0.23% active. inhibition, % at 5 µM. DLD-1 KLF5 promoter-luciferase reporter, luminescence;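 active means inhibition above a per-plate limit of that plate's mean compound inhibition plus 3 SD, cut at about 60% in these data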;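 further: 0% = DMSO wells and 100% = LY294002 at 200 µM; higher means less KLF5 promoter-driven luciferase light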
APP transl inh = APP translation inhibition. 190,000 tested, 0.82% active. AID 1285. SH-SY5Y APP 5'UTR-luciferase reporter, luminescence. inhibition, % at 2 µM;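 active means inhibition above a set limit, derived from the sample mean plus 3 SD, cut at about 45% in these data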
Ba/F3 V617F tox = loss of viability in JAK2V617F-driven Ba/F3 cells. Ba/F3 EpoR-JAK2V617F viability, ATP luminescence. inhibition, % at 5.6 µM. 220,000 tested, 1.1% active;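 active means inhibition above the campaign mean plus 3 SD over all tested compounds, cut at about 24% in these data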;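 further: cytokine-independent growth of Ba/F3 cells driven by EpoR plus mutant JAK2; 0% = DMSO-treated cells and 100% = JAK inhibitor I control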
Starred values were filed as active, the others as inactive; u = inconclusive; x = no result shown. A selection: hits, their analogues and other compounds. The true share with any hit is near 2.1%.

SMILES	aSyn 5UTR inh	IEC-6 cytotox	BaF3 parental	KLF5 inhibitor	APP transl inh	Ba/F3 V617F tox
CN(C)c1ccc([C@@H]2[C@@H]([N+](=O)[O-])[C@H]3C=Cc4ccccc4N3[C@H]2C(=O)c2ccc(Cl)cc2)cc1	x	0	40*	-1	-44	7
O=C(CCc1nnc2ccc(NCc3ccccc3)nn12)NC1CCCCC1	10	3	x	-13	x	x
COCCC1CCCCN1C(=O)c1cccc(OC2CCN(S(C)(=O)=O)CC2)c1 (stereo unspecified)	7	-6	x	-47	x	x
Cn1c(=O)c2c(nc(SCCN3CCOCC3)n2C)n(C)c1=O	7	-3	x	-6	x	x
Cc1ccc(C#CC[N+]2(CC#Cc3ccc(C)cc3)CCCCC2)cc1	19	15	78*	28	10	96*
COc1ccc(C)c2sc(N(CCCN(C)C)C(=O)c3ccc(S(=O)(=O)N4CCc5ccccc5C4)cc3)nc12	91*	x	x	x	x	x
CC[n+]1c(/C=C/c2ccc(OC)c(OC)c2)ccc2ccccc21	-117	0	x	-53	x	x
CCOc1ccccc1C(=O)Nc1c[nH]c(=O)[nH]c1=O	62*	4	x	-32	x	x
c1csc(CNc2ncnc3sccc23)c1	-59	8	36*	-24	3	34*
O=C(O)COc1ccc(-c2nccc(-c3ccccn3)n2)cc1	72*	-2	-1	11	63*	-3
O=C1CCNc2cc3ccccc3cc21	78*	16	17	3	5	7
CCCc1nc2cc3c(cc2[nH]1)n(C)c(=O)n3C	-3	0	x	-11	x	x
CCOC(=O)c1c2c(n(C)c1COC)C(=O)C(=O)c1ccc(Br)cc1-2	92*	-2	-2	-15	0	-7
O=c1c(Cl)c(N2CCC3(CC2)OCCO3)cnn1C12CC3CC(CC(C3)C1)C2	7	0	-4	-19	x	-5
COc1ccc(-n2cc(C#N)c(=O)n(Cc3ccc(F)cc3)c2=O)cc1	23	0	4	22	-35	-2
CCc1nnc(N/N=C/c2ccccc2F)n1N	-28	102*	-1	6	10	9
CCOC(=O)c1c(NC(=O)C[n+]2ccc(N(C)C)cc2)sc(C)c1C	6	8	35*	-7	-15	29*
O=C1C=C(c2cccs2)C[C@H](c2ccccc2)[C@H]1n1nnc([N+](=O)[O-])n1	71*	8	11	5	16	18
CCOC(=O)c1[nH]c2ccc(OC)cc2c1NC(=O)c1nonc1C	6	0	0	-21	46*	3
COCCC(=O)N1CCC(Oc2ccc(C(=O)N3C[C@H]4CC[C@H]3C4)cc2)CC1	-5	-7	x	-33	x	x
Cc1ccc(C(=O)Nc2nc(C)c(C(=O)Nc3ccc4c(c3)CCC4)s2)cc1	-23	16	9	-48	66*	3
CN(Cc1ccc(C(C)(C)C)cc1)C(=O)c1ccc2c(=O)n3c(nc2c1)CCC3	1	x	x	x	x	x
Cc1cc(C(=O)NN=C2CCCC2)c2ccccc2n1	-5	x	x	x	x	x
Cc1cnc(NC(=O)Nc2ccc(Cl)cc2)s1	-187	29*	72*	-127	28	92*
CN1/C(=C/c2cc[n+](C)c3ccccc23)C=Cc2ccccc21	x	-2	63*	11	2	76*
SMILES	aSyn 5UTR inh	IEC-6 cytotox	BaF3 parental	KLF5 inhibitor	APP transl inh	Ba/F3 V617F tox
Cc1cccc(NC(=S)N/N=C/c2cccc(O)c2)c1C	-37	13	51*	38	x	78*
Cc1cc2c(cc1S(=O)(=O)Nc1ccc(OC(F)(F)F)cc1)OCC(=O)N2	27	-6	x	-14	x	x
O=C(Nc1cc2c3c(c1)CC(=O)N3CCC2)c1ccccc1Br	-4	x	x	x	x	x
CSc1ccccc1NC(=O)c1c(Br)cnn1C	20	1	3	-31	51*	3
CS(=O)(=O)c1nc(-c2ccccc2)cc(C(F)(F)F)n1	-111	7	7	-19	62*	1
COC(=O)c1cccc(NC(=O)NC(=O)c2ccccc2Cl)c1	95*	-2	-4	-1	x	-2
C=CCn1c(SCc2c(C)noc2C)nc2sc3c(c2c1=O)CCCCC3	65*	-2	6	3	0	4
CCc1c(C)nc2ncnn2c1NCCc1ccccc1	-5	0	13	-16	4	0
COc1ccc2ccccc2c1/C=N/NC(=S)Nc1cc(S(=O)(=O)N2CCOCC2)ccc1N1CCOCC1	13	3	3	-22	3	-1
O=C(CNC(=O)c1ccc(F)cc1)Nc1ccccc1C(F)(F)F	-33	3	-2	-9	x	6
CCOc1ccc(NC(=O)CC(=O)Nc2ccc(OCC)cc2)cc1	-15	0	x	-19	x	x
COc1ccc(/C=N/NC(=O)c2cccnc2)c(C(=O)O)c1OC	4	4	-2	-23	x	-1
Cc1ccc(-c2nnc(CN3CCCCC3C)o2)cc1 (stereo unspecified)	-8	11	x	-14	x	x
Nc1cc[n+](CC(=O)c2ccc3c(c2)OCCO3)cc1	26	-4	71*	-30	-18	90*
CCCOC(=O)C(C)n1cnc2sc(C)c(C)c2c1=O (stereo unspecified)	-13	-1	46*	-22	10	-6
O=C(Nc1ccccc1)c1ccc(Nc2c([N+](=O)[O-])cc([N+](=O)[O-])c3ccccc23)cc1	20	-4	3	-20	-17	-3
CC(NS(=O)(=O)c1ccc(OCC(=O)NCc2ccncc2)cc1)c1ccccc1 (stereo unspecified)	-6	-4	x	3	x	x
Cc1cc(C)c(NC(=O)CSc2nnc(CN3CCOCC3)n2C)c(C)c1	4	-3	x	-38	x	x
C=CCc1cccc(/C=N/NC(=O)CNc2ccccc2)c1O	74*	2	5	7	21	1
CCCCn1c(N)c(N(CCOC)C(=O)CSc2nnc(C)n2-c2ccc(OC)cc2)c(=O)[nH]c1=O	3	x	x	x	x	x
CCCC(=O)Nc1nc(C)c(-c2csc(Nc3cc(OC)ccc3OC)n2)s1	u	1	6	-7	-2	4
CCOC(=O)c1cccc(NC(=O)/C=C/c2ccc3c(c2)OCO3)c1	106*	5	10	23	14	7
N#C/C(=C\c1cn(Cc2cccc(F)c2)c2ccccc12)C(=O)NCc1ccco1	65*	3	2	-1	-7	-3
O=c1cc(-c2ccccc2Cl)oc2cc(O)cc(O)c12	-58	-2	8	0	-22	4
